Experimental data published in PubChem BioAssay AID651734 (Southern Research Specialized Biocontainment Screening …, 2012).
Potency and affinity values are given separately. Activity calls are given as the source filed them. Entries that show only a call come without a potency. The rule behind the calls is not given here.

Assay: VEEV TC-83 cytopathic effect inhibition, confirmation, cell-based, TC-83 strain, set 7 (AID 651734)
Details: VEEV TC-83 infected cells; series mostly up to 50 µM

SMILES | outcome
COc1ccc(CNc2nc(=O)c3cccnc3s2)cc1 | inactive
CCN1CCN(Cc2nc3ccc(-c4ccccn4)cc3c(=O)n2-c2ccccc2)CC1 | inactive
COc1ccc(Nc2nc(=O)c3cccnc3s2)cc1 | inactive
CCN1CCN(C2c3ncccc3C(=O)N2c2ccccc2)CC1 (centres undefined) | inactive
